Molecules are shown by their SMILES. Inconclusive results are not listed. A number with no mark means an inactive call. The source made the active and inactive calls. The call rests on the fitted dose curve; in most records, active means well fitted cell-killing curve with a large enough effect; inconclusive means small, poorly fitted or top-dose-only effect, or effect the other way; inactive means no such curve, though single readings can be large or run the other way.

Test [1] can be described thus: Viability qHTS for spleen associated tyrosine kinase inhibitor (SYKi) naive MV4-11 cells (AID 1963823). Further: nearly all actives have a fitted effect of over 40% in size. The following applies: MV4-11 AML viability, CellTiter-Glo luminescence, 72 h; series mostly up to 45 µM. The method in brief: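 qHTS, SYK inhibitor-naive MV4-11; 500 cells/well; 72 hr compound exposure, 37 C; CellTiter-Glo added, 10 min RT; luminescence read.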
(qHTS replaces the single test concentration by a dilution series.)

The nature of test [2]: Viability qHTS for spleen associated tyrosine kinase inhibitor (SYKi) drug resistant MV4-11 cells (AID 1963824). Further: nearly all actives have a fitted effect of over 35% in size. The conditions noted are these: SYKi-resistant MV4-11 viability, CellTiter-Glo, 72 h; series mostly up to 45 µM. An outline of the steps: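 SYK inhibitor-resistant MV4-11 AML cells, 500 per well, added to predispensed compounds and incubated 72 hr at 37 C, 5% CO2. Viability measured by CellTiter-Glo luminescence after 10 min at room temperature.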
Potency means the concentration at half of the fitted maximal effect.

As to `Oc1cccc(C2NC(=S)Nc3cccc(F)c32)c1` (configuration not stated), the Potency is 4610 nM (active) in test [1] and 2.91 µM (active) in test [2].

For `CC(=O)O[C@H]1C[C@@]2(C)[C@@H](C[C@@H](O)[C@H]3[C@@]4(C)CC[C@@H](O)[C@@H](C)[C@@H]4CC[C@@]32C)/C1=C(\CCC=C(C)C)C(=O)O`, the Potency entry in test [1] and in test [2] was “inactive” in each case.

As for `CO[C@@H]1CC(OC2CCC3(C)C(CCC45CCC(C6=CC(=O)OC6)C(C)(CCC43)C5=O)C2)O[C@H](C)[C@@H]1O[C@@H]1O[C@H](CO[C@@H]2O[C@H](CO)[C@@H](O)[C@H](O)[C@H]2O)[C@@H](O)[C@H](O)[C@H]1O` (some centres not stated), the Potency in test [1] is 873 nM (active); in test [2], 0.778 µM (active).

Regarding `[N-]=[N+]=N[C@]1(CO)O[C@@H](n2ccc(=O)[nH]c2=O)[C@@H](O)[C@@H]1O`, the Potency entry in test [1] and in test [2] was “inactive” each time.

As for `O=C1OC(/C=C/c2ccccc2)=NC/1=C\c1cccnc1`, the Potency result in test [1] and in test [2] was “inactive” each time.

As for `O=C(O)CCc1cccc(O)c1O[C@@H]1O[C@H](CO)[C@@H](O)[C@H](O)[C@H]1O`, the Potency entry in test [1] and in test [2] was “inactive” in each case.

As to `CC1=C(C)C(=O)OC(C(C)C2C(O)CC3C4C5OC5C5(O)CC(OC6OC(CO)C(O)C(O)C6O)CC(O)C5(C)C4CCC32C)C1` (configuration not stated), the Potency result in test [1] and in test [2] was “inactive” in each case.

As for `C=C[C@H]1[C@H](O[C@@H]2O[C@H](CO)[C@@H](O)[C@H](O)[C@H]2O)OC=C(C(=O)OC)[C@H]1CCOC(=O)c1cc(O)c(O)c(O)c1`, the Potency result in test [1] and in test [2] was “inactive” throughout.

With `O=C(CCC1CCN(Cc2ccccc2)CC1)c1ccc2c(c1)NCCCC2`, the Potency in test [1] was 23100 nM (active); in test [2] it was 14.6 µM (active).

Consider `O=C(N/N=C/c1ccccc1O)c1ccncc1`, for which the Potency in test [1] is 944 nM (active); in test [2] it was 0.75 µM (active).

Regarding `CC/C=C\CCO[C@@H]1O[C@H](CO)[C@@H](O)[C@H](O)[C@H]1O`, the Potency result in test [1] and in test [2] was “inactive” in each case.

With `CC(CCc1ccc(O)cc1)O[C@@H]1O[C@H](CO[C@@H]2OC(CO)[C@H](O)[C@H]2O)[C@@H](O)[C@H](O)[C@H]1O` (some centres not stated), the Potency result in test [1] and in test [2] was “inactive” in each case.

Regarding `CC1=C2C(=O)C=C(CO)[C@@H]2[C@H]2OC(=O)[C@H](C)[C@@H]2[C@@H](O)C1`, the Potency result in test [1] and in test [2] was “inactive” throughout.

Take `C/C=C(\C)C(=O)O[C@@H]1CC2[C@@H](CC=C3C[C@@H](O[C@H]4C[C@H](OC)[C@H](O[C@H]5C[C@H](OC)[C@H](O[C@@H]6O[C@H](C)[C@@H](O[C@H]7C[C@H](OC)[C@H](O[C@@H]8O[C@H](CO)[C@@H](O)[C@H](O)[C@H]8O)[C@@H](C)O7)[C@H](OC)[C@H]6O)[C@@H](C)O5)[C@@H](C)O4)CC[C@@]32C)[C@@]2(O)CC[C@H](C(C)=O)[C@@]12C` (some centres not stated): the viability (% of control) in test [1] is 53.3% [at 9.25 µM]. The viability, % of control in test [2] is 61.7% [at 9.25 µM].

Regarding `C=C(C(=O)O)C1CCC(C)C2CCC(=O)OC2(C)C1` (configuration not stated), in test [1], the Potency entry is “inactive”. The Potency in test [2] was 20.6 µM (active).

As to `COc1cnc(-n2cnc(C)n2)c2[nH]cc(C(=O)C(=O)N3CCN(C(=O)c4ccccc4)CC3)c12`, the Potency result in test [1] and in test [2] was “inactive” in each case.

With `CCN(CC)C(=O)c1ccc(Nc2nc(OCC3CCCCC3)c3[nH]cnc3n2)cc1`, the Potency in test [1] was 1030 nM (active); in test [2] it was 1.46 µM (active).

For the molecule `CCCCC[C@H](O)C=C[C@H]1[C@H](O)CC(=O)[C@H]1CC=CCCCC(=O)O`, the Potency in test [1] is 119 nM (active); in test [2], 0.0186 µM (active).

In the case of `OC[C@H]1O[C@@H](OCCc2ccccc2)[C@H](O[C@@H]2OC[C@@H](O)[C@H](O)[C@H]2O)[C@@H](O)[C@@H]1O`, the Potency entry in test [1] and in test [2] was “inactive” in each case.

Regarding `COC(=O)C1=COC(OC2OC(CO)C(O)C(O)C2O)C2C1CC(OC(=O)C(O)CC(=O)O)C2C` (configuration not stated), the Potency entry in test [1] and in test [2] was “inactive” each time.

On to `CC1OC(OC2C(CO)OC(OCC3OC(OC(=O)C45CCC(C)(C)CC4C4=CCC6C7(C)CCC(OC8OC(C(=O)O)C(O)C(OC9OC(CO)C(O)C(O)C9O)C8O)C(C)(C)C7CCC6(C)C4(C)CC5)C(O)C(O)C3O)C(O)C2O)C(O)C(O)C1O` (configuration not stated), for which the viability (% of control) in test [1] was 92.6% [at 9.25 µM]. Further, the viability, % of control in test [2] is 105% [at 9.25 µM].

Regarding `CC(C(=O)O)C1CCC2(C)C3C(=O)C=C4C(CCC(=O)C4(C)C)C3(C)CCC12C` (configuration not stated), the Potency result in test [1] and in test [2] was “inactive” throughout.

Take `Cc1csc2c(N[C@@H](C)CN3CCN(S(=O)(=O)c4ccc(Cl)c(Cl)c4)CC3)ncnc12`: the Potency in test [1] was 259 nM (active); in test [2] it was 0.231 µM (active).

For the molecule `CCC(C)(O)C(O)C(=O)OCc1ccc(O[C@@H]2O[C@H](CO)[C@@H](O)[C@H](O)[C@H]2O)c(OC)c1` (some centres not stated), the Potency entry in test [1] and in test [2] was “inactive” throughout.

Regarding `CN(C)CC1CCn2c(c(C3=C(c4cn(C)c5ccccc45)C(=O)NC3=O)c3ccccc32)C1` (configuration not stated), the figures for the Potency in test [1] and in test [2] were 1460 nM (active) and 2.91 µM (active), respectively.

For the molecule `CC(C)(C)Nc1nc2cc(Cl)c(Cl)cc2nc1S(C)(=O)=O`, the Potency in test [1] was 731 nM (active); in test [2], 0.731 µM (active).
